{"source": "PubChem BioAssay AID623868", "about": "(Vanderbilt High Throughput Screening Facility, 2012)", "note": "Among all 2,100 compounds or so, about 760 (36%) were called active. A selection follows. A number with no mark means an inactive call.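 How the source made its calls: active means thallium-flux fluorescence traces judged by eye to show enhanced or reduced glutamate response, manual score 1 or -1, so both directions (some results past the limit were not filed as active); inactive means the rest, including fluorescent or raised-baseline compounds.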"}
{"experiment": "thallium influx changes without GIRK channels – cell-based, HEK-293 rmGlu8, no GIRK, thallium flux, counter-screen for GIRK activator project, confirmation (AID 623868);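 further: extra codes mark interference with 3 for fluorescent and 4 for baseline rise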", "details": "thallium flux fluorescence, at 10 µM, actives lie on both sides, codes: 1 enhancer, -1 blocker, 0 none, thallium stimulus containing EC20 glutamate"}
{"compound": "O=C(COC(=O)C1CC(=O)N(Cc2ccccc2)C1)Nc1ccc2c(c1)OCO2", "note": "(stereo not given)", "manual score": 0}
{"compound": "CN1CC=C2C(C#N)=C(N)C(C#N)(C#N)[C@H](c3cccc(Cl)c3)C2C1", "note": "(stereo not given in full)", "manual score": 3}
{"compound": "N#CC1=C(N)SC(N)=C(C#N)C1c1c(Cl)cccc1Cl", "manual score": "-1 (active)"}
{"compound": "COc1cccc(CNCCNC(=O)c2ccco2)c1OC", "manual score": 0}
{"compound": "C=CCN1C(=O)/C(=C2/Sc3ccccc3N2C)SC1=Nc1c(C)n[nH]c1C", "manual score": 0}
{"compound": "Cc1ccc(-c2cnc(NC(=O)CCC(=O)N3CCCCC3)n2C)cc1", "manual score": 0}
{"compound": "Cc1[nH]n(-c2ccccc2)c(=O)c1/C=N/c1ccccn1", "manual score": "1 (active)"}
{"compound": "NC(=O)c1noc(C(=O)N(CC(=O)NC2CCCC2)Cc2ccc3c(c2)OCO3)c1N", "manual score": 0}
{"compound": "Oc1c(C=NCc2ccncc2)sc2ccccc12", "manual score": 0}
{"compound": "CCOC(=O)C(CC)Sc1nnc(COc2ccc(C)cc2)n1-c1ccccc1", "note": "(stereo not given)", "manual score": 3}
{"compound": "C=C(C)C1CC=C(C)/C(=N/NC(=O)c2ccc(NC(=O)CCC)cc2)C1", "note": "(stereo not given)", "manual score": 0}
{"compound": "CC12CCC(C(=O)N3CCCc4ccccc43)(CC1=O)C2(C)C", "note": "(stereo not given)", "manual score": 0}
{"compound": "O=C(/C=C/c1ccc(Cl)cc1)NC(=S)NN1CCCCC1c1cccnc1", "note": "(stereo not given)", "manual score": 0}
{"compound": "Cc1csc(NC(=S)Nc2cccc(Cl)c2)n1", "manual score": "1 (active)"}
{"compound": "Cc1ccc(Cn2c(SCC(=O)N3CC(=O)Nc4ccccc43)nc3ccccc3c2=O)cc1", "manual score": "1 (active)"}
{"compound": "COCCn1c(CN(Cc2ccccc2)Cc2ccccc2)nc2c1c(=O)n(C)c(=O)n2C", "manual score": 0}
{"compound": "C/C(CC(=O)NCC(C)C)=N\\NC(=O)COc1cc(C)c(Br)cc1Br", "manual score": 0}
{"compound": "Cc1ccc2oc(=O)c3cnn(CC(=O)N4CCc5ccccc5C4)c3c2c1", "manual score": "-1 (active)"}
{"compound": "CCOC(=O)c1ccc(NC(=O)Nc2ccc(OC)c(OC)c2)cc1", "manual score": 0}
{"compound": "CCc1sc(NC(=O)CN2CCOCC2)nc1-c1ccccc1", "manual score": "-1 (active)"}
{"compound": "COC(=O)[C@H]1CCCN1C(=O)Nc1cccc(Oc2c(F)c(F)c(F)c(F)c2F)c1", "manual score": 0}
{"compound": "CCCn1c(O)c(N=NC(=O)c2ccco2)c2ccccc21", "manual score": "1 (active)"}
{"compound": "CCOC(=O)C1CCCN(c2nc(C)nc3c2oc2ccccc23)C1", "note": "(stereo not given)", "manual score": 0}
{"compound": "CO/N=C(\\Cn1ncc(N2CCCC2)c(Cl)c1=O)c1ccc(Cl)cc1", "manual score": 0}
{"compound": "CNC(=S)N=Nc1c(O)[nH]c2ccc(C(C)C)cc12", "manual score": "1 (active)"}
{"compound": "Cc1cnc(NC(=O)CSc2nc3ccccc3c(=O)[nH]2)s1", "manual score": 0}
{"compound": "CCN(CC)CCn1c(NC(=O)c2ccc(Cl)cc2)nc2ccccc21", "manual score": 0}
{"compound": "CC(=O)C1=C(C)NC(SCc2ccc(C#N)cc2)=C(C#N)C1c1ccco1", "note": "(stereo not given)", "manual score": 0}
{"compound": "CCS(=O)(=O)Nc1ccc(-c2nnc(SCC(=O)c3ccc(NC(C)=O)c(OC)c3)o2)cc1", "manual score": 0}
{"compound": "O=P(CCCCCCCCCP(=O)(c1ccccc1)c1ccccc1)(c1ccccc1)c1ccccc1", "manual score": -0.5}
{"compound": "CC1Oc2ccccc2C=C1/C=N/NC(=O)c1ccccc1", "note": "(stereo not given)", "manual score": 0}
{"compound": "COc1cc(OC)cc(C(=O)NC(=S)NCCc2ccccc2)c1", "manual score": 0}
{"compound": "COc1ccc2[nH]c(C)c(C(=O)CN3CC(C)OC(C)C3)c2c1", "note": "(stereo not given)", "manual score": 0}
{"compound": "CCN(CC)C(=O)CSc1ncnc2sc(-c3ccccc3)cc12", "manual score": 0.5}
{"compound": "CCOC(=O)CN1NC2(CCC(C(C)(C)C)CC2)NC1=S", "note": "(stereo not given)", "manual score": 0}
{"compound": "Cc1ccc(C(=O)NC2(C(F)(F)F)N=C3SCCN3C2=O)cc1", "note": "(stereo not given)", "manual score": 0}
{"compound": "CSc1ccc(S(=O)(=O)NCc2ccccc2Cl)cc1", "manual score": 0}
{"compound": "Oc1[nH]c2ccccc2c1N=NC(=S)NCC1CCCO1", "note": "(stereo not given)", "manual score": "1 (active)"}
{"compound": "CC(C)OC(=O)CC12CN3CN(C1)CC(CC(=O)OC(C)C)(C3)C2=O", "manual score": 0}
{"compound": "Cc1ccc(C2CC2c2n[nH]c(=S)n2-c2ccc(C)cc2)cc1", "note": "(stereo not given)", "manual score": "1 (active)"}
{"compound": "CCc1cc2c(=O)n(CC)c(SC(C)C(=O)Nc3c(C)n(C)n(-c4ccccc4)c3=O)nc2s1", "note": "(stereo not given)", "manual score": "-1 (active)"}
{"compound": "O=C(NC(=S)Nc1ccccc1)c1cc(-c2ccccc2)nc2ccccc12", "manual score": 0.5}
{"compound": "CCCCNC(=S)NC(=O)c1ccccc1Br", "manual score": "1 (active)"}
{"compound": "CCN(CC)CCN1C(=O)c2oc3ccccc3c(=O)c2C1c1ccc(F)cc1", "note": "(stereo not given)", "manual score": 0}
{"compound": "S=c1[nH]nc(-c2ccco2)n1/N=C/c1cccc(Cl)c1Cl", "manual score": "1 (active)"}
{"compound": "CC(NC(=O)c1ccccc1NC(=O)CSc1nnnn1C)c1ccccc1", "note": "(stereo not given)", "manual score": 0}
{"compound": "Cc1cc(CC(C)C)n(-c2nc3ccccc3c(=O)n2OCC(N)=O)n1", "manual score": 0}
{"compound": "COC(=O)c1c(NS(=O)(=O)c2ccc(C)cc2)sc2c1CCC(C)C2", "note": "(stereo not given)", "manual score": "1 (active)"}
{"compound": "Clc1ccc(Cl)c(OCc2cc(-c3ccccc3Cl)on2)c1", "manual score": 0}
{"compound": "COCCn1nnnc1C(c1ccccc1)N1CCN(c2ccccc2)CC1", "note": "(stereo not given)", "manual score": 0}
{"compound": "CCCCn1c(=O)nc2n(-c3ccccc3)c3ccccc3cc-2c1=O", "manual score": 0}
{"compound": "O=c1cc(Cn2ccnc2)c2cc3c(cc2o1)CCC3", "manual score": 0}
{"compound": "COc1ccc(NC(=S)SC)cc1OC", "manual score": 0}
{"compound": "Cc1cccc(NC(=S)N/C(=N/S(=O)(=O)c2ccccc2)c2ccccc2)c1", "manual score": "1 (active)"}
{"compound": "O=S(=O)(c1ccc(Cl)c(F)c1)N1CCC(c2nc(-c3ccncc3)no2)CC1", "manual score": 0}
{"compound": "CN(C)CCNC(=O)c1cc2c(s1)-c1ccccc1OC2", "manual score": 0}
{"compound": "CCC(=O)Oc1ccc(C/C(=N\\O)c2ccc(O)cc2O)o1", "manual score": "-1 (active)"}
{"compound": "O=C(NC(=S)N1CCN(Cc2ccc3c(c2)OCO3)CC1)c1ccc(Cl)cc1", "manual score": "1 (active)"}
{"compound": "Clc1ccc2c(c1)-c1nnc(Br)n1-c1ccccc1S2", "manual score": "-1 (active)"}
{"compound": "COc1ccc(-c2nnc(NC(=O)c3ccc(F)cc3)o2)cc1", "manual score": "1 (active)"}
{"compound": "Cc1ccccc1OCC(=O)NNC(=S)NC(=O)c1ccco1", "manual score": "1 (active)"}
{"compound": "Cc1ccc(-n2[nH]c(C)c(/C=N/c3ccccn3)c2=O)cc1", "manual score": 0.5}
{"compound": "Cc1oc(-c2cccc(Cl)c2)nc1CN1CCCC(C(=O)NCc2ccco2)C1", "note": "(stereo not given)", "manual score": "-1 (active)"}
{"compound": "CC(C)Cc1nnc(NC(=O)CSc2nc(=O)cc(N)n2-c2ccccc2)s1", "manual score": 0}
{"compound": "Cc1cc(C(=O)N2CCN(CCc3ccccc3)CC2)no1", "manual score": 0}
